Data on seven compounds can be found in PubChem BioAssay (EPA / NIEHS).

What all share (conditions): mRNA level, 48 h; actives raise or lower the signal
Read-out in assay [1]: ATP-citrate lyase (ACLY), ACLY (gene 47)
In words: LTEA_HepaRG_ACLY: Life Technologies and Expression Analysis (LTEA) Assay for ATP-citrate lyase (ACLY) using HepaRG (AID 2283466). In short, it runs like this:
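HepaRG, 48 h exposure, 8-pt half-log dilutions (top 100 uM), 0.5% DMSO. Readout: ACLY mRNA, TaqMan qRT-PCR, housekeeping-normalized (ACTB/GAPDH/POLR2A). Bidirectional curve fit vs DMSO.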

Read-out in assay [2]: Alkaline Phosphatase, Placental (ALPP) gene, ALPP (gene 250)
Put plainly: LTEA_HepaRG_ALPP: Life Technologies and Expression Analysis (LTEA) Assay for Alkaline Phosphatase, Placental (ALPP) gene using HepaRG (AID 2283468).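 As to AC50: differentiated human HepaRG liver cells in serum-free induction medium.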 In short, it runs like this: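 Using human liver HepaRG cells, chemicals are tested in duplicate over 48 h at half-log concentrations topping at 100 uM; phenobarbital 1 mM serves as induction control. ALPP mRNA change by qRT-PCR, bidirectional fit against vehicle.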

Read-out in assay [3]: Bcl-2 (BAD) gene, BAD (gene 572)
In words: LTEA_HepaRG_BAD: Life Technologies and Expression Analysis (LTEA) Assay for Bcl-2 (BAD) gene using HepaRG (AID 2283469). The gist of the method: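 BAD transcript change, measured by qRT-PCR against three housekeeping genes and fitted in both directions relative to 0.5% DMSO, after 48 h chemical treatment of human HepaRG liver cells at concentrations up to 100 uM.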

Read-out in assay [4]: Bcl-2 (BAX) gene, BAX (gene 581)
In words: LTEA_HepaRG_BAX: Life Technologies and Expression Analysis (LTEA) Assay for Bcl-2 (BAX) gene using HepaRG (AID 2283470). The gist of the method:
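HepaRG (human liver), 48 h exposure, duplicate wells. 8-pt curve, half-log from 100 uM, 0.5% DMSO. BAX transcript by TaqMan qRT-PCR; ACTB/GAPDH/POLR2A normalization; gain or loss vs DMSO baseline.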

Read-out in assay [5]: Alpha-fetoprotein (AFP) gene, AFP (gene 174)
In words: LTEA_HepaRG_AFP: Life Technologies and Expression Analysis (LTEA) Assay for Alpha-fetoprotein (AFP) gene using HepaRG (AID 2283472). The gist of the method: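 HepaRG, single lot; 48 h post-plating -> serum-free induction medium; cpd 8-pt, 100 uM top, half-log, 0.5% DMSO, duplicate, 48 h. RNA -> qRT-PCR AFP, norm ACTB/GAPDH/POLR2A. Bidirectional fit vs DMSO.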

Read-out in assay [6]: BCL2L11 (gene 10018)
In words: LTEA_HepaRG_BCL2L11: Life Technologies and Expression Analysis (LTEA) Assay for Bcl-2 (BCL2L11) gene using HepaRG (AID 2283473). In short, it runs like this: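 Human hepatic HepaRG cultures are treated 48 h with test chemicals (maximum 100 uM, 0.5% DMSO vehicle). Expression of BCL2L11 is measured by qRT-PCR against ACTB, GAPDH and POLR2A, with activity in either direction scored relative to vehicle.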

Read-out in assay [7]: Apolipoprotein A-V (APOA5) gene, APOA5 (gene 116519)
In words: LTEA_HepaRG_APOA5: Life Technologies and Expression Analysis (LTEA) Assay for Apolipoprotein A-V (APOA5) gene using HepaRG (AID 2283474). In short, it runs like this:
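Concentration-response of APOA5 expression in HepaRG: eight half-log doses to 100 uM, 48 h, qRT-PCR normalized to ACTB/GAPDH/POLR2A, bidirectional fitting with 0.5% DMSO as baseline.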

Read-out in assay [8]: Apoptosis regulator Bcl-2 (Homo sapiens) (UniProt P10415)
In words: LTEA_HepaRG_BCL2: Life Technologies and Expression Analysis (LTEA) Assay for Bcl-2 gene using HepaRG (AID 2283475). The gist of the method:
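HepaRG, plated 48 h then switched to serum-free induction medium; dosed 48 h, 8 conc. (max 100 uM, half-log steps), duplicate, 0.5% DMSO. Lysis in RLT, RNA isolated, TaqMan qRT-PCR for BCL2; ACTB/GAPDH/POLR2A normalisation; bidirectional fit vs DMSO.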

Read-out in assay [9]: Bcl-2 (BID) gene, BID (gene 637)
Put plainly: LTEA_HepaRG_BID: Life Technologies and Expression Analysis (LTEA) Assay for Bcl-2 (BID) gene using HepaRG (AID 2283476). In short, it runs like this: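 Transcript levels of BID, measured by qRT-PCR and normalized to three housekeeping genes, were fitted bidirectionally against DMSO controls. Cells were HepaRG, dosed 48 h at up to 100 uM.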

Read-out in assay [10]: Caspase-3 (Homo sapiens) (UniProt P42574)
Put plainly: LTEA_HepaRG_CASP3: Life Technologies and Expression Analysis (LTEA) Assay for cysteine-aspartic acid protease (CASP3) using HepaRG (AID 2283477). The gist of the method:
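Transcript-level assay: CASP3 mRNA in human HepaRG after 48 h treatment, eight half-log concentrations from 100 uM in 0.5% DMSO, quantified by qRT-PCR.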

Read-out in assay [11]: Cytochrome P450 (CYP24A1), CYP24A1 (gene 1591)
In words: LTEA_HepaRG_CYP24A1: Life Technologies and Expression Analysis (LTEA) Assay for Cytochrome P450 (CYP24A1) using HepaRG (AID 2283478). In short, it runs like this:
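Gene expression of CYP24A1 by TaqMan qRT-PCR in HepaRG after 48 h treatment, highest concentration 100 uM; activity fitted in both directions relative to DMSO vehicle.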

Read-out in assay [12]: Cytochrome P450 (CYP1A2), CYP1A2 (gene 1544)
Put plainly: LTEA_HepaRG_CYP1A2: Life Technologies and Expression Analysis (LTEA) Assay for Cytochrome P450 (CYP1A2) using HepaRG (AID 2283479). The gist of the method: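 In duplicate wells, HepaRG cultures maintained in 0.5% DMSO were treated 48 h across an 8-point, half-log series topping at 100 uM; phenobarbital (1 mM) served as induction control. Expression was read by qRT-PCR.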

Read-out in assay [13]: cysteine-aspartic acid protease (CASP8), CASP8 (gene 841)
Put plainly: LTEA_HepaRG_CASP8: Life Technologies and Expression Analysis (LTEA) Assay for cysteine-aspartic acid protease (CASP8) using HepaRG (AID 2283480). In short, it runs like this:
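HepaRG, 48 h exposure, duplicate wells; 8 conc, half-log from 100 uM, 0.5% DMSO. Serum-free induction medium. CASP8 mRNA by TaqMan qRT-PCR, norm. ACTB/GAPDH/POLR2A; gain/loss fitted vs DMSO.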

Read-out in assay [14]: Cytochrome P450 (CYP2B6), CYP2B6 (gene 1555)
In words: LTEA_HepaRG_CYP2B6: Life Technologies and Expression Analysis (LTEA) Assay for Cytochrome P450 (CYP2B6) using HepaRG (AID 2283481). The gist of the method: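 Human HepaRG, 48 h dosing, 0.5% DMSO vehicle, top dose 100 uM. CYP2B6 transcript by qRT-PCR, housekeeping-normalized, bidirectional curve fit.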

Read-out in assay [15]: Cytochrome P450 2C19 (Homo sapiens) (UniProt P33261)
In words: LTEA_HepaRG_CYP2C19: Life Technologies and Expression Analysis (LTEA) Assay for CYP2C19 using HepaRG (AID 2283482). In short, it runs like this:
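Endpoint: CYP2C19 mRNA change, bidirectional fit vs 0.5% DMSO. Cells: HepaRG, 48 h exposure, eight-point series topping at 100 uM. Quantitation: qRT-PCR normalized to ACTB, GAPDH, POLR2A.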

Read-out in assay [16]: CYP2C8 (gene 1558)
Put plainly: LTEA_HepaRG_CYP2C8: Life Technologies and Expression Analysis (LTEA) Assay for CYP2C8 using HepaRG (AID 2283483). In short, it runs like this:
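CYP2C8 mRNA induction or loss, by qRT-PCR normalized to ACTB/GAPDH/POLR2A, is read in HepaRG cells after 48 h treatment. Concentrations run from 100 uM down in half-log dilutions, with 0.5% DMSO as vehicle and baseline.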

Read-out in assay [17]: CYP2C9 (gene 1559)
Put plainly: LTEA_HepaRG_CYP2C9: Life Technologies and Expression Analysis (LTEA) Assay for CYP2C9 using HepaRG (AID 2283484). In short, it runs like this: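 Cells plated 48 h, switched to serum-free induction medium, then treated in duplicate for 48 h at eight concentrations (max 100 uM, 0.5% DMSO). RNA then analysed by qRT-PCR for CYP2C9; curves fitted in both directions relative to DMSO.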

Read-out in assay [18]: CYP2E1 (gene 1571)
Put plainly: LTEA_HepaRG_CYP2E1: Life Technologies and Expression Analysis (LTEA) Assay for CYP2E1 using HepaRG (AID 2283485). The gist of the method: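 Human liver line HepaRG, plated 48 h, then serum-free induction medium + chemical x 48 h; 8-pt CRC from 100 uM, half-log, 0.5% DMSO, n=2. Readout: CYP2E1 mRNA qRT-PCR vs ACTB/GAPDH/POLR2A; bidirectional fit vs DMSO.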

Read-out in assay [19]: adenosine kinase (ADK) gene, ADK (gene 132)
In words: LTEA_HepaRG_ADK: Life Technologies and Expression Analysis (LTEA) Assay for adenosine kinase (ADK) gene using HepaRG (AID 2283471). The gist of the method: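 Differentiated HepaRG cells dosed 48 h in serum-free induction medium, 0.5% DMSO vehicle, eight half-log concentrations from 100 uM, in duplicate. ADK mRNA by TaqMan qRT-PCR normalised to ACTB, GAPDH, POLR2A; bidirectional fit versus DMSO.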

The source made the active and inactive calls. The calls were made as follows: active = hit-call score of the fitted dose curve at least 0.9, where 1 is the maximum; inactive = score below 0.9.

Sequence of Caspase-3 (Homo sapiens) (P42574 whole entry, looked up): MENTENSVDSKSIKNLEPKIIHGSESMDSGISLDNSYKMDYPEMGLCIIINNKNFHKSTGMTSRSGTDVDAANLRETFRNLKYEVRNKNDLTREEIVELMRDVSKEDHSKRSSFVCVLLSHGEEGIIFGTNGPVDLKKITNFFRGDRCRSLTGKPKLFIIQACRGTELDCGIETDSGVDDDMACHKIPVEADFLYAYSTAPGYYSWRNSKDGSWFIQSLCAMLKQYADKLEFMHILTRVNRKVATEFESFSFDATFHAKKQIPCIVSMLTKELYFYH
Sequence of Cytochrome P450 2C19 (Homo sapiens) (P33261 whole entry, looked up): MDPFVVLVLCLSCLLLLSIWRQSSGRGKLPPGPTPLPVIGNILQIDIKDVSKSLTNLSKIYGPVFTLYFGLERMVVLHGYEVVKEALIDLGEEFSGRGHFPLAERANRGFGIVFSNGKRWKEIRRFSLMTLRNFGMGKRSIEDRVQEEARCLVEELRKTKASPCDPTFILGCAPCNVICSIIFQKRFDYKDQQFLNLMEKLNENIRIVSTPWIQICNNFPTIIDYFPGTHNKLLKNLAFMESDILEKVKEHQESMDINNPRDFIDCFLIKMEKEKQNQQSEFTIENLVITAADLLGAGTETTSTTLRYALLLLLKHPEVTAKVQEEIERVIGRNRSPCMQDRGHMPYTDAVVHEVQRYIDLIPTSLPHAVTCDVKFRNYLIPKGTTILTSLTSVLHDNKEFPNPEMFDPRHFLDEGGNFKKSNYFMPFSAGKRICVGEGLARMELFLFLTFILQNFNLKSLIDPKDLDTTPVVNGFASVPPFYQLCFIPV
Sequence of Apoptosis regulator Bcl-2 (Homo sapiens) (P10415 whole entry, looked up): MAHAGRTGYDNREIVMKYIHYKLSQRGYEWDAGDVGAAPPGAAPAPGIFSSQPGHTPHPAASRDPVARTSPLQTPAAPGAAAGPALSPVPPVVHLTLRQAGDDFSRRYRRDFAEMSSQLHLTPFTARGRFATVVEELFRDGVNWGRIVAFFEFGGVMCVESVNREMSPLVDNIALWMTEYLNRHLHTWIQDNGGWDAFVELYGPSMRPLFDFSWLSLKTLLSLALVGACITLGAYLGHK

Take `COc1cc(C(C)C)c2c(c1)S(=O)(=O)N(COc1cc(=O)n3cccc(OCCN4CCCCC4)c3n1)C2=O`: the outcome in assay [1], in assay [3], in assay [4], in assay [6], in assay [9] and in [10] was inactive. For the same compound, the outcome in [11] and in assay [13] was inactive. Moreover, the half-maximal activity concentration (AC50) in assay [2] was 6.3 µM (active); in assay [5], 19.5 µM (active); in assay [7] it was 22.6 µM (active); in assay [8] it was 22.1 µM (active); in [12] it was 20.2 µM (active); in assay [14] it was 22.5 µM (active). Further, the AC50 is 19.3 µM (active) in assay [15], 19.9 µM (active) in assay [16], 23.6 µM (active) in [17] and 17.2 µM (active) in assay [18].

As to `CC1(C)C(=O)N(Cl)C(=O)N1Cl`, the call in [1], in assay [2], in assay [3], in assay [4], in assay [5] and in assay [6] was inactive. Besides, the call in assay [7], in assay [8], in [9], in assay [10], in assay [11] and in [13] was inactive. For the same compound, the compound was called inactive in [15], in assay [16] and in [17]. Moreover, the concentration at half-maximal activity (AC50) in assay [12] is 50 µM (active).

On to `CCCCN1C(=O)[C@@H]([C@H](O)C2CCCCC2)NC(=O)C12CCN(Cc1ccc(Oc3ccc(C(=O)O)cc3)cc1)CC2`, for which the AC50 in [1] was 0.672 µM (active); in assay [2] it was 7.87 µM (active); in [3] it was 3.81 µM (active); in assay [5], 3 µM (active); in assay [6], 4.66 µM (active); in assay [7], 3.04 µM (active). Further, the AC50 was 12.7 µM (active) in [8]; 2.23 µM (active) in assay [10]; 9.92 µM (active) in [11]; 2.06 µM (active) in [12]; 3.02 µM (active) in assay [13]; 2.02 µM (active) in assay [15]. In addition, the values for the AC50 in [16], in [17] and in [18] were 3.24 µM (active), 1.7 µM (active) and 3.86 µM (active), respectively. The call in assay [4] and in [9] was inactive.

As for `NC(=O)N1c2ccccc2C=Cc2ccccc21`, the outcome in assay [1], in [2], in assay [3], in assay [4], in assay [5] and in assay [6] was inactive. Moreover, the result in assay [7], in [8], in [9], in assay [10], in assay [11] and in [12] was inactive. Besides, the compound was called inactive in assay [13], in [16] and in assay [17]. Moreover, the AC50 in assay [15] is 15.9 µM (active).

In the case of `C=CN1CCCC1=O`, the call in [1], in [2], in [3], in [4], in [5] and in assay [6] was inactive. For the same compound, the compound was called inactive in assay [7], in [8], in assay [9], in [10], in assay [11] and in assay [12]. Moreover, the result in [13], in [14], in [15], in assay [16] and in assay [17] was inactive.

On to `CCCOc1ccc(S(=O)(=O)N2CCN(CC)CC2)cc1-c1nc2c(CC)n(Cc3ccccn3)nc2c(=O)[nH]1`, for which the concentration at half-maximal activity (AC50) was 80.2 µM (active) in assay [1]; 50 µM (active) in assay [2]; 26.9 µM (active) in assay [5]; 79.4 µM (active) in [12]; 18.2 µM (active) in assay [15]; 3.5 µM (active) in assay [16]. Also, in assay [18], the half-maximal activity concentration (AC50) is 4.54 µM (active). For the same compound, the compound was called inactive in [3], in assay [4], in [19], in assay [6], in assay [7] and in [8]. Besides, the compound was called inactive in assay [9], in assay [10], in assay [11], in [13] and in [17].

As for `CCCCCCCCCC`, the result in assay [1], in assay [2], in [3], in assay [4], in assay [5] and in [6] was inactive. For the same compound, the call in assay [7], in assay [8], in assay [9], in [10], in assay [11] and in [13] was inactive. In addition, the result in assay [15], in assay [16] and in assay [17] was inactive. In assay [12], the AC50 was 50 µM (active).

In general, AC50 refers to the midpoint of the concentration-response curve, whichever way the signal moves.
